Values joined by “and” are separate entries in the source; they are usually repeats but may differ in a detail not shown here. Identical values can stand only once. Inconclusive results are not listed. A call without a number means that no potency is given here. Some structures have more than one record in an assay (separate samples or runs), and their calls can disagree. Active and inactive are the calls of the source. Calls come from the whole dose curve; as a rule, active = well fitted inhibition curve with a large enough effect; inconclusive = small, poorly fitted or top-dose-only effect; inactive = flat fitted curve, though single readings scatter. Peptide text beside a SMILES is read from it.

Among the data in PubChem BioAssay (NCATS) are Potency values, retold here.
Potency is the fitted concentration of half-maximal effect.

Sequence of Voltage-gated inwardly rectifying potassium channel KCNH2 (Homo sapiens) (Q12809 whole entry, looked up): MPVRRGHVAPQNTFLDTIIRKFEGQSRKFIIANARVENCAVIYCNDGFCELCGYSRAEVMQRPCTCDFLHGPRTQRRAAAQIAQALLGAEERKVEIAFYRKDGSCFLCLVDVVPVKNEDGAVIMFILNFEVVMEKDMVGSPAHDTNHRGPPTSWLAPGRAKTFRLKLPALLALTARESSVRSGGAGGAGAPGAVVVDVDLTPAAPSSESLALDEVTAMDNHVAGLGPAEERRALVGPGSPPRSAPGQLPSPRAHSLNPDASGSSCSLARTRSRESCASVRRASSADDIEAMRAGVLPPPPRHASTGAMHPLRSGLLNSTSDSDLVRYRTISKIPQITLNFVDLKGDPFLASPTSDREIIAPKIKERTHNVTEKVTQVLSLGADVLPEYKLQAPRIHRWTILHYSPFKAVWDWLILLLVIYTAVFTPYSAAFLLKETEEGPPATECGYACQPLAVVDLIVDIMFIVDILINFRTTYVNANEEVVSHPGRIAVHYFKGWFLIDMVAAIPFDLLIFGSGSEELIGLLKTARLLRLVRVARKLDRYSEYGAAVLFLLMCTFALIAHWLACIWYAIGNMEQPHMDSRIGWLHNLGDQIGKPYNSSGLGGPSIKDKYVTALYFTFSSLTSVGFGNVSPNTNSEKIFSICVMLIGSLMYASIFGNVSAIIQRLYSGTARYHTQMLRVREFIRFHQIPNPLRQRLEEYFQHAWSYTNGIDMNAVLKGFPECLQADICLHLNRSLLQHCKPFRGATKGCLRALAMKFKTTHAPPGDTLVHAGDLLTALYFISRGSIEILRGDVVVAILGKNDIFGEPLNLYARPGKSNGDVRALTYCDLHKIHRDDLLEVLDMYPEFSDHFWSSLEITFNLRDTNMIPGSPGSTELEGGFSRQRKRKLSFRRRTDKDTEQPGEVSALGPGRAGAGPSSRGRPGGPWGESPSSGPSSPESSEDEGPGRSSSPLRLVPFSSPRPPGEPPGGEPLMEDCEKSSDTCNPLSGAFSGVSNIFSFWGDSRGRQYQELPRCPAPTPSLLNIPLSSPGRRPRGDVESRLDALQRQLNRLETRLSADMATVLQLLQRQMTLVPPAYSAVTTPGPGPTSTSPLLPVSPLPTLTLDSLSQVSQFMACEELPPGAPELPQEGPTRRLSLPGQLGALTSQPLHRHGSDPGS

The assay concerns the target Voltage-gated inwardly rectifying potassium channel KCNH2 (Homo sapiens) (UniProt Q12809). As to the kind of experiment: qHTS Assay for Small Molecule Inhibitors of the Human hERG Channel Activity (AID 588834).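 Note: lower thallium flux fluorescence means stronger hERG block; nearly all actives have a fitted effect of over 50% in size.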 Conditions: U2OS BacMam hERG, FluxOR thallium flux fluorescence; series mostly up to 46.1 µM. An excerpt: NIH Chemical Genomics Center [NCGC]
National Institutes of Environmental Health Sciences [NIEHS]
National Toxicology Program [NTP]
We have developed a 1536-well cell-based assay for quantitative high throughput screening (qHTS) to determine in vitro hERG channel blockage as a measure of cardio toxicity with small molecules. This particular assay uses the U2OS cell line which is derived from human osteosarcoma.
NCGC Assay Protocol Summary:
HERG assay (FluxORTM thallium flux assay) was initially developed by Invitrogen/Molecular Probes, and then miniaturized into 1536-well plate in a homogeneous format by NCGC. This assay measures the activity of potassium channel using thallium dye (FluxOR) flux as surrogate measurement for potassium into the cells with a FDSS-7000 kinetic plate reader (Hamamatsu Corp., Hamamatsu City, Japan). The hERG ion channel is transduced into mammalian cells (U2OS) using a baculovirus (Bacmam) construct harboring the hERG K+ ion channel. So far we screened LOPAC1280 library (Sigma), the NTP collection of 1408 compounds, and the NCGC Pharmaceutical Collection (NPC), in which many well defined HERG blockers are present. The rank order potencies of many of these compounds are similar to that of other HERG assays (membrane potential, Rb+ flux, patch clamp, etc). This quick and homogeneous assay is also found to be sensitive, specific, and robust.
Using the FluxORTM thallium flux assay, the activity of potassium channel using thallium dye (FluxOR) flux as surrogate measurement for potassium into the cells was measured in the U2OS cell line transduced with hERG K+ ion channel using a baculovirus (Bacmam) using Opti-MEM medium (Invitrogen) containing 2% fetal calf serum (FCS, HyCone) following loading buffer addition, compound treatment for around 10 minutes and finally adding stimulation buffer. The assay was performed in black clear Kalypsys 1536-well plates. In the screen, Astemizole was used as positive controls. Library compounds were measured for their ability to cause hERG channel blockage in the cell line, as reflected by a decrease in fluorescence intensity, in a concentration-dependent manner. […] AC50 values were determined from concentration-response data modeled with the standard Hill equation.
qHTS protocol for hERG-U2OS cellular assay
[Step] [Parameter] [Value] [Description]
1. Day 1: Replace medium in 70-80% confluent T225 flask with 2.5 mL of hERG-BacMam virus plus 12.5 mL of phosphate buffered saline (PBS) (corresponding roughly to a multiplicity of infection ratio of 100 virus particles/cell)
2. Incubation: 4 hrs @ room Temperature in Dark
3. Reagent; Remove virus; wash once with 25 ml DPBS
4. Reagent; 35 ml culture medium
5. Incubation; 37 °C overnight
6. Day2: Reagent; 3 uL; 2000 U2OS cells/well
7. Time; 4 hr; 37 °C incubation
8. Loading buffer; 1 uL; 0.7X;
9. Incubation: 1hr @ RT in Dark.
12. Time; 10min; 37 °C incubation
13. Read fluorescence Intensity on FDSS for 10 Sec with 1 sec interval
14. Reagent; 1 uL; stimulation buffer
15. Read fluorescence Intensity on FDSS for 2 min with 1 sec interval
16. Detection; Fluorescence Intensity; FDSS
As for `CC(C)(C)C1(O)CCN2CC3c4ccccc4CCc4cccc(c43)C2C1` (stereo not given), the Potency is 2.82 µM (active).
Turning to `CC(=O)Oc1cc(C)c(OC(C)=O)c2ccccc12`, the Potency result is “inactive”.
`Nc1c(Br)cc(Br)cc1CNC1CCC(O)CC1` (stereo not given): the Potency result is “inactive”.
With `CC(C)(C)C(=O)OCOC(=O)[C@@H]1N2C(=O)[C@@H](N=CN3CCCCCC3)[C@H]2SC1(C)C`, the Potency result was “inactive”.
In the case of `COC(=O)CCC(=O)CN` it was “inactive”; in that of `CC[C@@H](C(=O)O)[C@@H]1O[C@@H]([C@@H](C)[C@H](O)[C@H](C)C(=O)[C@H](CC)[C@H]2O[C@]3(C=C[C@@H](O)[C@]4(CC[C@@](C)([C@H]5CC[C@](O)(CC)[C@H](C)O5)O4)O3)[C@H](C)C[C@@H]2C)[C@@H](C)C[C@@H]1C`, “inactive”.
In the case of `CO[C@H]1C=CO[C@@]2(C)Oc3c(C)c(O)c4c(O)c(c5c(c4c3C2=O)=NC2(CCN(CC(C)C)CC2)N=5)NC(=O)/C(C)=C\C=C/[C@H](C)[C@H](O)[C@@H](C)[C@@H](O)[C@@H](C)[C@H](OC(C)=O)[C@@H]1C` it was “inactive”; in that of `CC(C)C(=O)OCC(=O)[C@@]12O[C@H](C3CCCCC3)O[C@@H]1C[C@H]1[C@@H]3CCC4=CC(=O)C=C[C@]4(C)[C@H]3[C@@H](O)C[C@@]12C`, 3.98 µM (active).
As for `O=C(O)c1cc(O)c2c(c1)[O][Bi][O]2`, the Potency result is “inactive”.
For the compound `CCCCCCC(O)C/C=C/CCCCCCCC(=O)O` (stereo not given), the Potency entry was “inactive”.
Then `CCCCCCCC(=O)O`, with “inactive”.
For `CN1Cc2c(N)cccc2C(c2ccccc2)C1` (stereo not given), the Potency result is “inactive and 12.6 µM (active)”.
As to `CCCC(=O)Nc1ncnc2c1ncn2C1OC2COP(=O)(O)OC2C1OC(=O)CCC` (stereo not given), the Potency entry is “inactive”.
Then `CC(Cc1ccc(O)c(O)c1)C(C)Cc1ccc(O)c(O)c1` (stereo not given), with “inactive”; and `Nc1ccn([C@H]2CS[C@@H](CO)O2)c(=O)n1`, with “inactive”; and `CC(=O)Oc1c(C)cc(OCC(O)CNC(C)C)c(C)c1C` (stereo not given), with “inactive”.
In the case of `CC[C@@]1(O)C(=O)OCc2c1cc1n(c2=O)Cc2cc3c([N+](=O)[O-])cccc3nc2-1` it was “inactive”; in that of `Cc1cc(CC(C)CC(C)(C)C)n(O)c(=O)c1` (stereo not given) (tested in a mixture with another compound), “inactive”; in that of `O=CCCCC=O`, “inactive”.
On to `C=C[C@]1(C)C[C@@H](OC(=O)CSC(C)(C)CNC(=O)[C@H](N)C(C)C)[C@]2(C)[C@H](C)CC[C@]3(CCC(=O)[C@H]32)[C@@H](C)[C@@H]1O`, for which the Potency was 7.08 µM (active).
In the case of `CCC(=O)O[C@]1(C(=O)CCl)[C@@H](C)C[C@H]2[C@@H]3C[C@H](F)C4=CC(=O)C=C[C@]4(C)[C@@]3(F)[C@@H](O)C[C@@]21C` it was “inactive”; in that of `CC(=O)N(CC(C)C(=O)O)c1c(I)cc(I)c(N)c1I` (stereo not given), “inactive”; in that of `CCOC(=O)C1=CC2(CC)CCCN3CCc4c(n1c1ccccc41)C32` (stereo not given), 0.0891 µM (active).
Then `CCCC(=O)O[C@]1(C(=O)COC(C)=O)CC[C@H]2[C@@H]3C[C@H](F)C4=CC(=O)C=C[C@]4(C)[C@@]3(F)[C@@H](O)C[C@@]21C`, with “inactive”; and `C[C@]12CCC(=O)C=C1CC[C@@H]1[C@@H]2[C@@H](O)C[C@@]2(C)[C@H]1CC[C@]2(O)C(=O)COP(=O)(O)O`, with “inactive”; and `CCCCCC(CC)COC(=O)CC(C(=O)OCC(CC)CCCC)S(=O)(=O)O` (stereo not given), with “inactive”.
Take `CCOC(C)=O`: the Potency result was “inactive”.
In the case of `CC(C)(C)NC(=O)[C@@H]1C[C@@H]2CCCC[C@@H]2CN1C[C@@H](O)[C@H](Cc1ccccc1)NC(=O)[C@H](CC(N)=O)NC(=O)c1ccc2ccccc2n1` it was 35.5 µM (active); in that of `O=C1C(=O)c2ncccc2-c2cccnc21`, “inactive”; in that of `CCCCCCCC/C=C\CCCCCCCC(=O)O`, “inactive”.
In the case of `CC(C)NCC1CCc2cc(CO)c([N+](=O)[O-])cc2N1` (stereo not given) it was “inactive”; in that of `COC(F)(F)C(Cl)Cl`, “inactive”; in that of `CC(=O)N[C@@H](CC(=O)O)C(=O)N[C@@H](CCC(=O)O)C(=O)O` (Ac-Asp-Glu-OH), “inactive”.
In the case of `O=C1CSC2(CCN(CCCN3c4ccccc4Sc4ccc(Cl)cc43)CC2)N1` it was 7.08 µM (active); in that of `CCc1ccc2c(c1)N(CC(C)CN(C)C)c1ccccc1S2` (stereo not given), 7.94 µM (active); in that of `CC(O)CO` (stereo not given), “inactive”.
Turning to `C[C@@H]1[C@H](O)[C@@H](C)/C=C/C=C\C=C\C=C\C=C\C=C\C=C\[C@H](O[C@@H]2O[C@H](C)[C@@H](O)[C@H](N)[C@@H]2O)C[C@@H]2O[C@](O)(C[C@@H](O)C[C@@H](O)[C@H](O)CC[C@@H](O)C[C@@H](O)CC(=O)O[C@H]1C)C[C@H](O)[C@H]2C(=O)O` (stereo in doubt), the Potency entry was “inactive”.
In the case of `CCCCCCCCCCCCCCCC(=O)OCC(COC(=O)CCCCCCCCCCCCCCC)OC(=O)CCCCCCCCCCCCCCC` it was “inactive”.
Then `O=S(=O)(O)c1ccc2c(N=Nc3ccc(S(=O)(=O)O)c4ccccc34)c(O)c(S(=O)(=O)O)cc2c1`, with “inactive”; and `O=S(=O)(O)O`, with “inactive”.
